Test results reported in PubChem BioAssay (NCI).
The panel holds about 83,000 compounds, 20% with a hit somewhere; the sample as a whole holds those more often.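 In brief: 96-well plates, 48 h treatment, single concentration, percent growth endpoint.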 The source made the active and inactive calls. Rule for the calls: active = growth percent below 10; inactive = the rest.

Key:
Assay in all cases: NCI-60 one-dose screen, 48 h (100 = growth as untreated, 0 = no growth, -100 = all killed)
[1] = test system: HCT-15 colon; conditions: 10 µM unless noted
[2] = test system: HT29 colon; conditions: 10 µM unless noted
[3] = test system: SNB-75 CNS; conditions: 10 µM unless noted
[4] = test system: SNB-19 CNS; conditions: 10 µM unless noted
[5] = test system: U251 CNS; conditions: 10 µM unless noted
[6] = test system: PC-3 prostate; conditions: 10 µM unless noted
[7] = test system: SK-MEL-5 melanoma; conditions: 10 µM unless noted
[8] = test system: LOX IMVI melanoma; conditions: 10 µM unless noted
[9] = test system: SK-MEL-28 melanoma; conditions: 10 µM unless noted
[10] = test system: SK-MEL-2 melanoma; conditions: 10 µM unless noted
[11] = test system: EKVX NSCLC; conditions: 10 µM unless noted
[12] = test system: SN12C renal; conditions: 10 µM unless noted
[13] = test system: UO-31 renal; conditions: 10 µM unless noted
[14] = test system: TK-10 renal; conditions: 10 µM unless noted
[15] = test system: CAKI-1 renal; conditions: 10 µM unless noted
[16] = test system: A498 renal; conditions: 10 µM
[17] = test system: HL-60(TB) leukemia; conditions: 10 µM unless noted
[18] = test system: CCRF-CEM leukemia; conditions: 10 µM unless noted
[19] = test system: ACHN renal; conditions: 10 µM unless noted
[20] = test system: UACC-62 melanoma; conditions: 10 µM unless noted

Measured: growth

Clc1ccc(CSC(Cn2ccnc2)c2ccc(Cl)cc2Cl)cc1 (configuration not stated)
inactive: [1] 29% | [2] 30.5% | [3] 57.9% | [4] 47.3% | [5] 27.8% | [6] 15% | [8] 18% | [9] 62.3% | [10] 34.1% | [11] 31.7% | [12] 38.5% | [14] 32.3% | [15] 20.8% | [16] 49.2% | [18] 20%
active: [7] -9.89% | [13] 4.12% | [17] -11.6%

COc1ccc2c(c1)c(-c1nc(-c3cn(C)c4ncccc34)cs1)cn2CCN1CCOCC1
active: [13] 3.02%
inactive: [1] 20.9% | [2] 25.9% | [3] 63.3% | [4] 33.1% | [5] 28.2% | [6] 17.6% | [7] 30.7% | [8] 32.5% | [9] 56.1% | [10] 56% | [11] 61.1% | [12] 34.3% | [14] 49.4% | [19] 32.1% | [16] 76.1% | [17] 31.3% | [18] 31.1%

C=CCc1cc2c(cc1OCC)OCO2
inactive: [1] 96.5% | [2] 87.7% | [3] 106% | [4] 99.7% | [5] 107% | [6] 80.8% | [7] 103% | [8] 94.2% | [9] 102% | [10] 104% | [11] 91.1% | [12] 98.8% | [13] 95.4% | [14] 92% | [15] 102% | [16] 91.3% | [17] 98.1% | [18] 106%

Fc1ccc2c(c1)c(-c1nc(-c3c[nH]c4ncccc34)cs1)cn2CCCCN1CCCCC1
active: [1] -72% | [2] -97% | [3] -70.5% | [4] -88.5% | [5] -87.7% | [6] -86.5% | [7] -83.1% | [8] -79.3% | [9] -86.9% | [10] -76.7% | [12] -84.4% | [13] -86.9% | [14] -86.1% | [17] -70% | [18] -61.4%
inactive: [11] 23.3% | [16] 63.2%

OCc1ccc2c(c1)OCO2
inactive: [1] 104% | [2] 96.4% | [3] 84.5% | [4] 104% | [5] 95.8% | [6] 94.3% | [7] 102% | [8] 95.3% | [9] 108% | [10] 99.5% | [11] 96.3% | [12] 101% | [13] 88% | [14] 91.7% | [19] 104% | [15] 93.2% | [16] 111% | [17] 96.1% | [18] 102%

COc1ccc2c(c1)c(-c1nc(-c3cn(C)c4ncccc34)cs1)cn2CCCCN1CCCCC1
inactive: [3] 63.9% | [11] 55.4% | [16] 71.8%
active: [1] -80.9% | [2] -72.6% | [4] -1.68% | [5] -85.6% | [6] -66.3% | [7] -80.4% | [8] -78% | [9] -69% | [10] -31.5% | [12] -79.7% | [13] -89.4% | [14] -26.8% | [19] -95.2% | [17] -64.9% | [18] -50.5%

CN1CCCCC1C(C)(O)c1ccccc1 (configuration not stated)
inactive: [1] 100% | [2] 93.4% | [3] 93% | [4] 107% | [5] 101% | [6] 82.1% | [7] 104% | [8] 99% | [9] 105% | [10] 106% | [12] 102% | [13] 92.5% | [14] 94.9% | [19] 108% | [15] 96.4% | [16] 101% | [17] 114% | [18] 112%

CCOC(=O)N[C@H]1CCc2c(Br)c(OC)c(OC)c(OC)c2-c2ccc(SC)c(=O)cc21
inactive: [2] 13.1% | [3] 17.2% | [4] 28.7% | [5] 19.7% | [6] 24.2% | [9] 56.8% | [10] 43.5% | [11] 45.4% | [12] 24.3% | [13] 27.3% | [14] 42.1% | [19] 24.4%
active: [1] 8.88% | [7] -23.4% | [8] 9.29% | [15] 3.95% | [17] -39.9% | [18] 1.82%

CC(=O)OC1CCC2(C)C(CCC3C2CC(=O)C2(C)C3CC(Sc3ccc(N(CCCl)CCCl)cc3)C2C(C)=O)C1 (configuration not stated)
inactive: [1] 50.5% | [2] 11.9% | [3] 111% | [4] 82.7% | [5] 68.1% | [6] 85.5% | [7] 93% | [8] 55.1% | [9] 99.8% | [10] 93.3% | [11] 115% | [12] 87.3% | [13] 77.6% | [14] 92.6% | [19] 72.3% | [15] 68% | [16] 103% | [17] 79.3% | [18] 63.1%

CC1(C)N=C(N)N=C(N)N1c1ccc(OCCCNC(=O)Nc2ccc(S(=O)(=O)F)cc2)c(Cl)c1
inactive: [1] 41.5% | [3] 57.6% | [4] 28.6% | [5] 24.5% | [6] 12.7% | [7] 29% | [8] 16.2% | [9] 54.2% | [10] 53.3% | [11] 53% | [12] 23.8% | [13] 83.6% | [14] 33.3% | [19] 26.4% | [15] 92.1% | [17] 31.8% | [18] 24.2%
active: [2] 8%

COC(=O)[C@@H](C)C[C@H](Cc1ccccc1)NC(=O)c1csc([C@@H](C[C@H](C(C)C)N(C)C(=O)[C@@H](NC(=O)C23CC(NC(C)=O)(C2)C3)C2CC2)OC(C)=O)n1
active: [17] -17.2% | [18] 9.99%
inactive: [1] 92% | [2] 20.9% | [3] 14% | [4] 65.3% | [5] 33.1% | [6] 44.4% | [7] 30.5% | [8] 31.7% | [9] 61.3% | [10] 49% | [11] 78.8% | [12] 51.7% | [13] 95.4% | [14] 77.1% | [19] 96.2% | [15] 95.3% | [16] 48.3%

COC(=O)C1CCC(NC(=O)c2csc([C@@H](C[C@H](C(C)C)N(C)C(=O)[C@@H](NC(=O)[C@H]3CCCCN3C)C(C)C)OC(C)=O)n2)CC1 (some centres not stated)
active: [2] -0.603% | [5] 2.97% | [7] -27.7% | [16] -6.6% | [17] -21.8%
inactive: [1] 11.5% | [3] 61.6% | [4] 38.4% | [6] 28.9% | [8] 21.5% | [9] 60% | [10] 28.6% | [11] 40.8% | [12] 28.7% | [13] 60.8% | [14] 63.1% | [19] 23.8% | [18] 13%

Brc1ccc2c(c1)c(-c1nc(-c3c[nH]c4ncccc34)cs1)cn2CCN1CCOCC1
inactive: [1] 35.5% | [2] 57.8% | [3] 56.4% | [4] 71.6% | [5] 52.8% | [6] 30.3% | [7] 51.3% | [8] 66.7% | [9] 94.5% | [10] 80% | [11] 43.5% | [13] 35.8% | [14] 74.1% | [19] 55.2% | [16] 88.7% | [17] 71% | [18] 45.8%

O=C1OCCC1Br (configuration not stated)
inactive: [1] 98.7% | [2] 97.3% | [3] 89.9% | [4] 104% | [5] 92.2% | [6] 99.5% | [20] 103% | [8] 97.4% | [9] 99.5% | [10] 96.5% | [12] 103% | [13] 96.4% | [14] 104% | [19] 102% | [15] 95% | [16] 101% | [17] 78.1%

CC(=O)OC1C(OC/C2=C/C3[C@@H](C(C)C)CC=C(C)[C@@H]3CC(OC(=O)/C=C/c3cn(C)cn3)[C@]3(C)C=C[C@@]2(O)O3)OCC(O)C1O (some centres not stated)
active: [2] 8.89% | [3] -28.6% | [17] -3.65%
inactive: [1] 36.2% | [4] 37% | [5] 18.2% | [6] 26.5% | [20] 26.5% | [8] 35.2% | [9] 45.7% | [10] 45.6% | [11] 33.9% | [12] 44.2% | [13] 40.4% | [14] 32.3% | [15] 37% | [16] 13.2% | [18] 22.5%

CC(C)(C)C(=O)OCOP(=O)(NCc1ccccc1)C1CCCN(O)C1=O (configuration not stated)
active: [12] 5.58% | [13] 1.82%
inactive: [1] 22.5% | [2] 21.5% | [3] 70.6% | [4] 37.9% | [5] 13.8% | [6] 67.7% | [20] 19.5% | [8] 51.9% | [9] 17% | [10] 53.7% | [11] 67.3% | [14] 68.9% | [19] 34.2% | [15] 31.9% | [18] 12.9%
